Results on 68 compounds are retold here after PubChem BioAssay AID686979 (National Center for Advancing Translational Sciences (NCATS), 2013).

Where “and” joins values, the source holds several entries; their conditions need not be identical. Equal entries are not always repeated. In all, about 420,000 compounds went through this assay and about 50,000 (12%) were called active. Roughly 26% stayed inconclusive and do not appear here. This excerpt belongs to a sample that is enriched for actives. Unmarked numbers belong to inactive results. Calls follow the shape of the dose curve; as a rule, active = well fitted inhibition curve with a large enough effect; inconclusive = small, poorly fitted or top-dose-only effect; inactive = flat fitted curve, though single readings scatter.
% is scaled to controls: 0 for no effect and ±100 for the full control effect; potency is read from the fitted curve at half-maximal effect.

This test in a line: qHTS for Inhibitors of human tyrosyl-DNA phosphodiesterase 1 (TDP1): qHTS in cells in presence of CPT. Also: nearly all actives have a fitted effect of over 55% in size. The settings on record: chicken DT40 Tdp1-/-;hTDP1 cells + 20 nM CPT, ATP luminescence, 48 h; series mostly up to 46.2 µM; activity change, negative = growth inhibition: at the top concentration. An excerpt:
Human tyrosyl-DNA phosphodiesterase 1 (TDP1) is a novel repair gene, and we propose to use it as a new target for anticancer drug development. TDP1 is not an essential protein, but under treatment with topoisomerase I poison (camptothecin: CPT), TDP1 works as a critical factor for cell survival. To directly identify novel TDP1 inhibitors active in a cellular environment, we have knocked-out the Tdp1 gene in chicken DT40 cells (Tdp1-/-) and generated a complemented counterpart cells that contains a stable transfection of the human TDP1 gene (Tdp1-/-;hTDP1 cells). For the primary screen, Tdp1-/-;hTDP1 cells will be exposed to small molecules in the presence or absence of CPT, and their growth kinetics will be evaluated after 48 hours by measuring ATP activity. […] The hit compounds will then be evaluated in the presence or absence of CPT using Tdp1-/- cells. […] In tertiary assays, biochemical gel-based assays will be used to assess whether the hit compounds specifically target TDP1. To this end, we have screened this cell line against the MLSMR in two primary screens. In one screen we add CPT and in the other we screen in the absence of CPT; this AID represents the screen where CPT was present. NIH Chemical Genomics Center [NCGC] NIH Molecular Libraries Probe Centers Network [MLPCN] MLPCN Grant: MH095538 Assay Submitter (PI): Yves Pommier, NCI
DT40-hTDP1 cells with 20 nM Camptothecin (add 20 microL of 1 mM CPT stock in 1 L of cell culture medium) were dispensed at 400 cells/5microL/well in tissue culture treated 1536-well white wall/solid bottom assay plates (Greiner Bio-One North America, NC, U.S.A.) using a Multidrop Combi 8 channel dispenser (Thermo Fisher, Waltham, MA, USA). 23 nL compounds and controls were transferred using the pin tool (Kalypsys, San Diego, CA, USA) to the assay plates. The assay plates were then incubated at 37 masculineC for a minimum 48 hr. Three microL of Cell Titer Glo solution was added to the plates and incubated at RT in dark for 30 min. Luminescence was read using ViewLux (Perkin Elmer) with 1 sec exposure slow speed, high gain and 2x binning.
(In general: In qHTS, concentration-response curves come from the screen itself.)
As to `CCCCN(CC)CCCNC(=O)c1nn(C)c2c1CS(=O)(=O)c1ccccc1-2`, the “activity change, negative = growth inhibition” value is 5.5%.

Take `CCC(C(=O)NC1CCCCC1)N(C(=O)c1snc(C(N)=O)c1N)c1ccc(OC)cc1OC` (stereo not drawn): the “activity change, negative = growth inhibition” value is -28.2%.

`O=C(O)CC(CC(=O)N1CCOCC1)c1ccccc1` (stereo not drawn): the “activity change, negative = growth inhibition” value was 3.43%.

As for `C/C(=N/NC(=O)c1ccncc1)c1ccc2c(c1)OCO2`, the “activity change, negative = growth inhibition” value was 1.21%.

Regarding `Cc1ccc(CN(C(=O)c2ccccc2[N+](=O)[O-])c2ccccn2)cc1`, the Potency was 11.6 µM (active).

On to `COc1ccc2ncc3c(-c4ccc(C)c(C)c4)nn(CC(=O)NC4CCCC4)c3c2c1`, for which the Potency was 5.17 µM (active).

As for `CC(C)(O)C(=O)NN(C(=O)c1ccccc1)c1cccc(Br)c1`, the “activity change, negative = growth inhibition” value is -2.93%.

Take `Cc1ccc(-c2nc(C#N)c(NCCCn3ccnc3)o2)cc1`: the “activity change, negative = growth inhibition” value is 0.177%.

As for `Cc1cccc(OCC(=O)NCC(=O)N/N=C/c2ccc(N(C)C)cc2)c1`, the “activity change, negative = growth inhibition” value was -7.65%.

`CCCn1c(C)cc(/C=C(\C#N)C(=O)OCC(=O)N(C)c2c(N)n(Cc3ccccc3)c(=O)[nH]c2=O)c1C`: the “activity change, negative = growth inhibition” value is -14%.

Consider `Cc1nc2cccnc2nc1C`, for which the “activity change, negative = growth inhibition” value was 10.8%.

In the case of `CCOC(=O)c1c(NC(=O)c2cccs2)sc(C)c1C`, the “activity change, negative = growth inhibition” value is 6.74%.

On to `O=C(Nc1cccc2ncccc12)c1ccc(-c2ccc(Cl)cc2Cl)o1`, for which the Potency was 20.6 µM (active).

As to `COc1ccc(NC(=O)c2sc(N)nc2-c2ccccc2)cc1`, the “activity change, negative = growth inhibition” value was -14.4%.

Turning to `Cc1oc2c(c1C(=O)Nc1ccc(F)c(F)c1)C1=NCCN1C=N2`, the “activity change, negative = growth inhibition” value was -15%.

As for `CSc1ccc(S(=O)(=O)NCC(=O)OCC(=O)NC2(C#N)CCCCC2)cc1[N+](=O)[O-]`, the “activity change, negative = growth inhibition” value was -3.09%.

On to `CCCNC(=O)CCn1cc(-c2ccc(OC)cc2)nc1CCN`, for which the “activity change, negative = growth inhibition” value is -18.8%.

Take `COc1ccc(C(=O)N/N=C(\C)CC(=O)Nc2ccc(Cl)cn2)cc1`: the “activity change, negative = growth inhibition” value was 22.2%.

With `O=C(O)c1ccc(Cn2cnc3c(=S)nc[nH]c32)cc1`, the “activity change, negative = growth inhibition” value was 14.7%.

On to `CC1(C)CC(=O)C=C(c2ccc(Cl)c(C(F)(F)F)c2)C1`, for which the “activity change, negative = growth inhibition” value is -27.7%.

On to `CCOc1ccccc1CNC(=O)c1ccc2c(c1)nc1n2CCC(C)C1` (stereo not drawn), for which the “activity change, negative = growth inhibition” value was -1.2%.

For `Cc1cccnc1C(NC(=O)C1CCN(Cc2ccc(Cl)c(Cl)c2)CC1)c1ccc(Cl)cc1` (stereo not drawn), the Potency is 3.26 µM (active).

As for `O=S(=O)(Nc1ncnc2sccc12)c1cccc(F)c1`, the “activity change, negative = growth inhibition” value is -0.046%.

For `Cc1ccnc(NS(=O)(=O)c2ccc(NC(=O)c3oc4ccccc4c3C)cc2)n1`, the “activity change, negative = growth inhibition” value is -7.62%.

`O=C(Nc1cccc(NC(=O)c2cccc(F)c2)c1)c1ccccc1`: the “activity change, negative = growth inhibition” value is -13.4%.

Consider `Cc1ccc(NC(=O)CN(C)C(=O)c2ccc(Br)o2)cc1`, for which the “activity change, negative = growth inhibition” value is -1.54%.

As for `CSc1ccccc1NC(=O)CN(C)CC(=O)Nc1cccc(Br)c1`, the “activity change, negative = growth inhibition” value was -15.4%.

Turning to `O=C1/C(=C/c2ccc(F)cc2)SC(=S)N1NS(=O)(=O)c1ccccc1`, the “activity change, negative = growth inhibition” value is -3.85%.

As to `COc1cccc(CC(=O)OCC(=O)NCc2ccc3c(c2)OCO3)c1`, the “activity change, negative = growth inhibition” value is -6.33%.

`O=C(COC(=O)c1ccc(Br)o1)NC12CC3CC(CC(C3)C1)C2`: the “activity change, negative = growth inhibition” value is 6.98%.

Take `O=C(c1ccc(CN2CCOCC2)cc1)N1CCN(c2ccccc2F)CC1`: the “activity change, negative = growth inhibition” value was 8.09%.

With `Cc1c(C(=O)NCCCc2ccccc2)cccc1[N+](=O)[O-]`, the “activity change, negative = growth inhibition” value was 9.3%.

`O=C(NCCc1ccc(Cl)cc1)c1ccc2c(c1)N(Cc1ccc(F)cc1)C(=O)CS2`: the Potency is 20.6 µM (active).

Consider `COc1ccc(CNc2ncncc2-c2ccccc2C)c(OC)c1`, for which the “activity change, negative = growth inhibition” value was -1.91%.

On to `CCC(C)C(N=C1NS(=O)(=O)c2ccccc21)C(=O)N1CCC(C)CC1` (stereo not drawn), for which the “activity change, negative = growth inhibition” value is -14.9%.

Consider `COc1ccc(NC(=O)CSc2nnc(Cc3ccccc3)c(=O)n2N)cc1`, for which the “activity change, negative = growth inhibition” value is -9.25%.

As to `COc1cc(OC)c(NC(=O)c2c3c(nn2C)-c2ccccc2SC3)cc1Cl`, the “activity change, negative = growth inhibition” value was -88.3%.

Take `Cc1cc(C)c(C=NNc2nc3c([nH]2)c(=O)n(C)c(=O)n3C)c(C)c1`: the “activity change, negative = growth inhibition” value is -11.7%.

`N#CC1=C(N)Oc2c(ccc3cccnc23)C1c1ccncc1` (stereo not drawn): the “activity change, negative = growth inhibition” value is -20.9%.

Consider `COc1ccc(N2CCN(S(=O)(=O)c3cc(Br)cnc3N)CC2)cc1`, for which the “activity change, negative = growth inhibition” value is 20.1%.

For the compound `Cc1ccc(C)c(S(=O)(=O)n2nc(C)c(S(=O)(=O)N3CCC(C)CC3)c2C)c1`, the “activity change, negative = growth inhibition” value is -7.4%.

`N#Cc1ccccc1CN1C(=O)S/C(=C/c2cccn2-c2cccc(C(=O)O)c2)C1=O`: the “activity change, negative = growth inhibition” value is -7.91%.

`O=[N+]([O-])c1ccc(Oc2ccc(F)cc2Br)c2ccncc12`: the Potency was 18.4 µM (active).

Regarding `CC1CCC(NC(=O)c2ccc(N3CCCC3=O)cc2)CC1` (stereo not drawn), the “activity change, negative = growth inhibition” value was -14.2%.

For `CS(=O)(=O)c1ccc(C(=O)NNC(=O)c2cccs2)cc1`, the “activity change, negative = growth inhibition” value is -1.13%.

On to `O=C(O)/C=C/C(=O)NNc1ccc([N+](=O)[O-])cc1`, for which the Potency was 20.6 µM (active).

Take `COc1ccc(Nc2cc(Cl)ccc2C(=O)O)cn1`: the Potency result is “inactive”.

`COc1ccc(N2CCC(N3CCN(C)C(CCO)C3)CC2)cc1` (stereo not drawn): the Potency result was “inactive”.

Regarding `CC(NC(=O)C(C)(C)C)C(c1cccs1)N1CCN(Cc2ccccc2)CC1` (stereo not drawn), the Potency is 20.6 µM (active).

Consider `CC(=O)c1sc(N2C(=O)c3oc4ccccc4c(=O)c3C2c2ccc(C)cc2)nc1C` (stereo not drawn), for which the “activity change, negative = growth inhibition” value was 7.1%.

Regarding `O=C(O)c1ccc(OCC2CCCO2)cc1` (stereo not drawn), the “activity change, negative = growth inhibition” value was -2.84%.

Regarding `O=P(O)(O)C(O)c1ccc2ccccc2c1` (stereo not drawn), the “activity change, negative = growth inhibition” value was 0.0947%.

Consider `CCOC(=O)C1(CCOc2ccccc2)CCN(Cc2ccc(C#CCCO)cc2)CC1`, for which the Potency is 18.4 µM (active).

As to `N/C(=N\OC(=O)N1c2ccccc2Sc2ccccc21)c1ccc(Br)cc1`, the Potency is 20.6 µM (active).

As to `COc1cccc(NC(=O)CN(C)CC(=O)c2c(N)n(Cc3ccccc3)c(=O)n(C)c2=O)c1`, the “activity change, negative = growth inhibition” value was -2.74%.

Turning to `COc1ccc(-n2c(-c3ccc(Cl)cc3)n[nH]c2=S)c(OC)c1`, the “activity change, negative = growth inhibition” value was 9.9%.

For `CCOC(=O)c1c(NC(=O)C2(C)Cc3ccccc3C(=O)O2)sc2c1CCCC2` (stereo not drawn), the Potency is 18.4 µM (active).

Regarding `COc1ccc(S(=O)(=O)N(C)CC(=O)N2CCCC2)cc1`, the “activity change, negative = growth inhibition” value is 2.13%.

Take `CS(=O)(=O)c1ccc(Cl)c(NC(=O)COC(=O)c2cccc(S(=O)(=O)N3CCCC3)c2)c1`: the “activity change, negative = growth inhibition” value is -20.5%.

Turning to `Nc1ccc(C(=O)Nc2ccccc2N)cc1`, the Potency is 2.37 µM (active) and 5.8 µM (active).

On to `O=C(c1cc(COc2ccc(F)cc2F)on1)N1CCOCC1`, for which the “activity change, negative = growth inhibition” value was 8.14%.

`C#CCOCCOCCOCCNc1nc(N2CCN(C(=O)[C@H](CCCN=C(N)N)n3cc(C(N)[C@@H](C)CC)nn3)CC2)nc(N2CCN(C(=O)[C@H](CO)n3cc([C@@H](N)C(C)C)nn3)CC2)n1` (stereo partly drawn): the “activity change, negative = growth inhibition” value is 1.68%.

Turning to `CC(C)(C)c1ccc(C(=O)NNC(=O)Cc2ccccc2)cc1`, the “activity change, negative = growth inhibition” value was -27.1%.

For `Cc1ccc(N2C(=O)C3C4C=CC(CC4)C3C2=O)cc1Cl` (stereo not drawn), the “activity change, negative = growth inhibition” value was -2.58%.

On to `CCC(C)c1ccc(NC(=S)NCc2ccccn2)cc1` (stereo not drawn), for which the “activity change, negative = growth inhibition” value was -8.87%.

Regarding `CN(CC(=O)NCc1ccncc1)S(=O)(=O)c1ccc(Br)cc1`, the “activity change, negative = growth inhibition” value was -6.71%.

In the case of `Cc1ccc(OCCOCCOc2ccc(Br)cc2/C=N\NC(=O)c2ccncc2)cc1`, the Potency was 18.4 µM (active).

Take `CCOC(=O)c1cccc(NC(=O)CCn2nnc3ccccc32)c1`: the “activity change, negative = growth inhibition” value is -24.8%.
